Here are results for 17 compounds from PubChem BioAssay.

The structures appear in SMILES notation. Several values for one entry are separate records, joined by “and”; a condition that tells them apart may be missing. Equal entries are not always repeated. Records with an inconclusive call do not appear. Activity calls are given as the source filed them.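 Rule for the calls, unless noted: active = compounds whose cell count with miR-34 switched on is under 0.7 times the count with it off; inactive = the rest.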

The nature of experiment [1]: compounds altering circadian rhythm period length – cell-based, LOPAC library, luminescence reporter (AID 2774; call rule not given here;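 note: values are relative to mean of DMSO wells on each plate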). As to conditions: circadian reporter cells, at 7 µM, actives lie on both sides.
Experiment [2] deals with Hepatitis C virus NS3 helicase. The experiment in a line: blockers of NS3h binding to ssDNA – biochemical, fluorescence polarization, LOPAC1280 library, primary screen (AID 687035; in the data active = inhibition above about 37%). Conditions: Purified HCV NS3 helicase, Cy5-dT15 ssDNA binding fluorescence polarization; stronger effect = higher value; concentration not given here.
The nature of experiment [3]: compounds altering Cy5-DNA-NS3h complex signal – biochemical, LOPAC1280, artefact control for HCV NS3 helicase inhibitor project (AID 687037; call rule not given here). Conditions: Cy5-DNA-NS3h complex fluorescence interference counterscreen.
Experiment [4] is described as follows: viability loss with induced miR-34 in A549 – imaging, A549 dox-inducible miR-34, nuclei and caspase counts, primary screen (AID 1347080). Conditions: A549 miR-34 inducible, Hoechst nuclei count, 48 h.
Experiment [5] can be described thus: galactose survival enhancers in mitochondrial complex I cybrids – cell-based, galactose medium, ATP luminescence, primary screen (AID 1645843;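 active = z-score of at least 1.8 in each of two replicates, scored against plate mean and spread of sample wells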;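 note: positive z means more ATP and so rescue of galactose-driven cybrid death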). As to conditions: complex I mutant cybrid cells, 72 h, stronger effect = higher value.
Experiment [6] in a line: compounds altering viability of human ES cells (AID 493140; call rule not given here;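 note: cells exposed to compounds for four days before counting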). Conditions: human embryonic stem cell survival screen; stronger effect = higher value.
A short description of experiment [7]: P. berghei load reduction in hepatocytes – cell-based, HepG2, luciferase luminescence, HepG2 viability, primary screen (AID 624349; in the data active = parasite load remaining mostly below about 12%, no sharp cut-off; inactive = mostly above about 10%;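 note: 100% = mean of DMSO negative control wells on the same plate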). As to conditions: P. berghei liver stage in HepG2, luciferase luminescence, concentration not given here; parasite load remaining: stronger effect = lower value; viability: measured here: HepG2 viability without parasites.
The target of experiment [8] is ATP-dependent translocase ABCB1 (Homo sapiens) (UniProt P08183). The experiment in a line: P-glycoprotein substrate transport blockade – cell-based (AID 377; in the data active = fluorescence slope change above about 50%). As to conditions: MDR1-expressing cells, fluorescent substrate accumulation slope; stronger effect = higher value; concentration not given here.
Experiment [9] is described as follows: chitosan synthesis blockers in C. neoformans – flow cytometry, Cibacron Brilliant Red staining (AID 1347148; call rule not given here;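 note: compound exposure lasted three days at 37 degrees C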). As to conditions: Cryptococcus neoformans chitosan, stronger effect = lower value; at 10 µM unless noted.
[10] abbreviates: measured here: relative caspase fold change +Dox/-Dox.
The mark [11] stands for this setting: measured here: total cells with miR-34 induction, stronger effect = lower value.
The mark [12] stands for this setting: measured here: total cells without miR-34 induction.
Setting [13] is: stronger effect = lower value, cell number ratio, induced over uninduced.

ATP-dependent translocase ABCB1 (Homo sapiens), sequence (P08183 whole entry, looked up): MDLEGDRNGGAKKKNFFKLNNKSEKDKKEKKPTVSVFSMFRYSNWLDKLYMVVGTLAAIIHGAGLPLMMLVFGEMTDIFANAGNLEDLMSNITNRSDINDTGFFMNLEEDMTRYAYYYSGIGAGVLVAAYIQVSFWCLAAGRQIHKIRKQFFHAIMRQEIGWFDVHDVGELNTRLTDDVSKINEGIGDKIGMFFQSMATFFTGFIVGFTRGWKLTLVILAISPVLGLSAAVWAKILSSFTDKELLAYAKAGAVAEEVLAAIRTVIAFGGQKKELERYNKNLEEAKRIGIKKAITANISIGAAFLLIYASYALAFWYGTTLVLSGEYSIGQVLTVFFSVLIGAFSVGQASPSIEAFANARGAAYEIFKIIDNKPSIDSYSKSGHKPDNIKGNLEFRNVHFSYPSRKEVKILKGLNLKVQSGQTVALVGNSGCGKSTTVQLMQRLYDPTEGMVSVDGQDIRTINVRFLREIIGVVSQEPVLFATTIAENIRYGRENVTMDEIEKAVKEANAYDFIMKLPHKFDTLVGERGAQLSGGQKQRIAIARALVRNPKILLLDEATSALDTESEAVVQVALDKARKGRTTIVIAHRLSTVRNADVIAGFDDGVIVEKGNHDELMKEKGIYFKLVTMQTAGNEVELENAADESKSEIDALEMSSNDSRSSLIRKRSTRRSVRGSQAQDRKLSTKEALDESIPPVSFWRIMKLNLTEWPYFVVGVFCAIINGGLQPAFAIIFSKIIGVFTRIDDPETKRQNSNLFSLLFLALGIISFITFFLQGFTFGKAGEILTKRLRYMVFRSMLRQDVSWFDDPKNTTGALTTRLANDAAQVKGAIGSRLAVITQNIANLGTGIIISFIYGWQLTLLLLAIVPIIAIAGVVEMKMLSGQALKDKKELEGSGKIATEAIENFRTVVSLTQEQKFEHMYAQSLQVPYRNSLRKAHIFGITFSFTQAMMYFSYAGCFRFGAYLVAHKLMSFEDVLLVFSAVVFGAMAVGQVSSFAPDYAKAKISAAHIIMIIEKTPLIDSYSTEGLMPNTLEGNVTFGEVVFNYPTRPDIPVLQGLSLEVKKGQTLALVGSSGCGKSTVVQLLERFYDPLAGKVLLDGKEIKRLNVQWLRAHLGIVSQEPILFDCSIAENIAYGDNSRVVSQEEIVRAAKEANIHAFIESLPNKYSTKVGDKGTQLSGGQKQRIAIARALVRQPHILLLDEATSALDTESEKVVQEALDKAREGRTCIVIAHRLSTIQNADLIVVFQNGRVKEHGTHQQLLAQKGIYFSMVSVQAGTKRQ

For orientation: inhibition means the relative decrease from the control value, in per cent. In the case of `NC(CCCCCP(=O)(O)O)C(=O)O` (configuration not stated), in experiment [1], the period change is -0.03 h (inactive). For the same compound, the inhibition in experiment [2] was -1% (inactive). The fluorescence ratio (interference) in [3] is 1 (inactive). In addition, the fold change in experiment [4] (stronger effect = lower value) was 1.02 (inactive); in experiment [4] (setting [10]), 2.45. Further, the cell count in experiment [4] (setting [11]) came to 10400; in experiment [4] (setting [12]) it was 10200. The z-score in experiment [5] was 0.42 (inactive).
With `CC(C)[C@]12OC1C1O[C@]13[C@]1(OC1CC1C4=C(CC[C@@]13C)C(=O)OC4)C2O` (some centres not stated), the results for the fold change in experiment [4] (setting [13]) and in experiment [4] (setting [10]) were 0.971 (inactive) and 1.93, respectively. Further, the cell count in experiment [4] (setting [11]) stood at 2260; in [4] (setting [12]), 2320. For the same compound, the z-score in [5] is -1.85 (inactive).
Broadly, the viability is a read-out of living cells in per cent, often relative to untreated cells. For `COc1ccc(C[C@@H]2NC[C@@H](O)[C@@H]2OC(C)=O)cc1`, the survival in experiment [6] was 0.25 (inactive). The parasite load remaining in experiment [7] is 4.56% (inactive). The viability in experiment [7] worked out at 32.9%. Besides, the fold change in experiment [4] (stronger effect = lower value) was 0.95 (inactive); in experiment [4] (setting [10]), 1.1. In addition, the cell count in experiment [4] (setting [11]) was 1100; in [4] (setting [12]) it was 1160.
Take `C[C@]12CCC3C4CCC(=O)C=C4CCC3C1CCC2O` (some centres not stated): the figures for the fold change in [4] (stronger effect = lower value) and in [4] (setting [10]) were 0.894 (inactive) and 1.48, respectively. Further, the cell count in experiment [4] (setting [11]) was 7980; in experiment [4] (setting [12]), 8920. Further, the z-score in experiment [5] was -0.31 (inactive).
Consider `C[C@]12Cc3cn[nH]c3CC1CCC1C2CC[C@@]2(C)C1CC[C@]2(C)O` (some centres not stated), for which the fold change in experiment [4] (stronger effect = lower value) was 0.922 (inactive); in [4] (setting [10]) it was 1.42. Further, the cell count in experiment [4] (setting [11]) came to 8110; in experiment [4] (setting [12]), 8800. Besides, the z-score in [5] was -0.42 (inactive).
On the same counts, the results for `C=C(C)CN1CC[C@]23c4c5ccc(O)c4OC2c2[nH]c4ccccc4c2C[C@@]3(O)C1C5` (some centres not stated) are 0.245 (active), 1.96, 761, 3110 and -1.44 (inactive).
On the same counts, the results for `CC[C@]1(O)CCC2C3CCC4=CCCCC4C3CC[C@@]21C` (some centres not stated) are 1.01 (inactive), 1.28, 5670, 5590 and -0.425 (inactive).
Consider `O=C1C=C2C=C[C@@H]3CC2(O1)[C@H]1CCCCN31`, for which the fluorescence slope change in experiment [8] is 28.7% (inactive). Also, the survival in experiment [6] is 2.33 (inactive). Further, the parasite load remaining in experiment [7] was 0.53% (active). The viability in [7] is 98.2%. Also, the fold change in experiment [4] (stronger effect = lower value) is 0.999 (inactive); in experiment [4] (setting [10]) it was 0.949. Besides, the cell count in [4] (setting [11]) and in experiment [4] (setting [12]) was 2810 each time.
Take `CCCCCCCCCCCCCCCCOC[C@H](COP(=O)([O-])OCC[N+](C)(C)C)OC(C)=O`: the survival in experiment [6] was 57.8 (inactive). The fold change in experiment [4] (stronger effect = lower value) was 0.933 (inactive) and 0.881 (inactive); in experiment [4] (setting [10]), 1.16 and 1.84. Also, the cell count in [4] (setting [11]) was 5630 and 5430; in [4] (setting [12]), 6040 and 6160.
Take `C=C1C/C(=C/C)C(=O)O[C@@H]2CCN3CC=C(COC(=O)[C@]1(C)O)[C@H]23`: in experiment [6], the survival was 10.6 (inactive). In addition, the parasite load remaining in experiment [7] was 91.1% (inactive) and 73.7% (inactive). The viability in [7] is 125% and 77.7%. Besides, the figures for the fold change in experiment [4] (stronger effect = lower value) and in experiment [4] (setting [10]) were 0.88 (inactive) and 1.73, respectively. In addition, the cell count was found to be 9540 in experiment [4] (setting [11]) and 10800 in experiment [4] (setting [12]).
For `C[C@H]1C2Cc3ccc(O)cc3C1(C)CCN2CC1CC1` (some centres not stated), the period change in experiment [1] is -0.055 h (inactive). Besides, the fold change in experiment [4] (stronger effect = lower value) was 0.949 (inactive); in [4] (setting [10]), 1.14. Besides, the cell count in experiment [4] (setting [11]) is 10600; in experiment [4] (setting [12]) it was 11200. Also, the z-score in experiment [5] is -0.12 (inactive).
For `CN1C[C@H](C(=O)N[C@]2(C)C[C@@]3(O)C4CCCN4C(=O)[C@H](Cc4ccccc4)N3C2=O)C=C2c3cccc4[nH]cc(c34)C[C@H]21` (some centres not stated), the parasite load remaining in experiment [7] was 49.1% (inactive). In addition, the viability in experiment [7] was determined as 102%. Also, the fold change was 0.836 (inactive) in [4] (setting [13]) and 6.73 in [4] (setting [10]). In addition, the cell count in experiment [4] (setting [11]) stood at 10900; in experiment [4] (setting [12]) it was 13000.
Consider `CCN1C[C@]2(COC)CC[C@H](O)[C@]34C1[C@](O)([C@@H](OC)[C@H]23)[C@@]1(O)C[C@H](OC)[C@H]2C[C@@H]4[C@@H]1[C@H]2OC`, for which the parasite load remaining in experiment [7] was 79.1% (inactive). In addition, in experiment [7], the viability was 102%. Further, the fold change is 0.871 (inactive) in experiment [4] (setting [13]) and 0.967 in experiment [4] (setting [10]). The cell count stood at 9200 in experiment [4] (setting [11]) and 10600 in experiment [4] (setting [12]).
Take `C[C@H]1CC[C@@H]2[C@@H](C)[C@H]3[C@H](C[C@H]4[C@@H]5CC=C6C[C@@H](O[C@@H]7O[C@H](CO)[C@H](O)[C@H](O[C@@H]8O[C@H](CO)[C@@H](O)[C@H](O)[C@H]8O)[C@H]7O[C@@H]7O[C@@H](C)[C@H](O)[C@@H](O)[C@H]7O)CC[C@]6(C)[C@H]5CC[C@]34C)N2C1`: in experiment [7], the parasite load remaining was 143% (inactive). Moreover, the viability in [7] is 114%. Besides, the fold change in experiment [4] (setting [13]) was 0.926 (inactive); in [4] (setting [10]), 1.19. Further, the results for the cell count in experiment [4] (setting [11]) and in [4] (setting [12]) were 8230 and 8880, respectively.
On to `CCN1C[C@]2(C)CC[C@H](OC)[C@@]34C1[C@]1(OCO[C@@]15C[C@H](OC)[C@H]1C[C@]3(O)[C@@H]5[C@H]1OC)[C@@H](OC(C)=O)[C@H]24`, for which, in experiment [7], the parasite load remaining is 91.7% (inactive). For the same compound, the viability in experiment [7] was 96.9%. Also, the fold change is 0.951 (inactive) in experiment [4] (setting [13]) and 0.675 in experiment [4] (setting [10]). For the same compound, the cell count in [4] (setting [11]) turned out to be 10000; in [4] (setting [12]) it was 10500.
With `CCCCCCCCCCCCCC(=O)O[C@H]1[C@H](C)[C@]2(O)[C@H](C=C(CO)C[C@@]3(O)C(=O)C(C)=C[C@H]23)[C@H]2C(C)(C)[C@@]12OC(C)=O`, the fold fluorescence in [9] is 4.29 [at 81.1 µM] (inactive).
As for `CO[C@H](C)C(O)(C(=O)OCC1=CCN2CC[C@H](O)[C@@H]12)C(C)C` (some centres not stated), the parasite load remaining in [7] was 69.7% (inactive). Also, the viability in experiment [7] was 101%. Besides, the fold change in experiment [4] (setting [13]) is 0.879 (inactive); in experiment [4] (setting [10]) it was 1.23. For the same compound, the cell count in experiment [4] (setting [11]) amounted to 8290; in experiment [4] (setting [12]) it was 9440.
